Laboratory results: the supplement of paper PMC6555819

Experiments:
Assay in all cases: PBM binding z-score (relative to random genomic background probes); higher = stronger binding; sequences stand for … in GC…GCGATTGACAGCGTAGAATGAAGG
[1] = system: FXR:RXRa (NR concentration 270 nM, RXRa partner concentration 90 nM)
Procedure, shortened: (§1)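 Each nuclear receptor dimer, without ligand, was incubated for 1 h on custom Agilent 4×180K protein-binding microarrays. Binding was detected with antibodies against each partner (one per run), and scanned fluorescence was regression-normalized. The binding z-scores are referenced to random human genomic background probes.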

[2] = system: LXRa:RXRa (NR concentration 270 nM, RXRa partner concentration 90 nM)
Procedure, shortened: as §1

[3] = system: LXRa homodimer (NR concentration 270 nM)
Procedure, shortened: as §1

[4] = system: LXRb:RXRa (NR concentration 270 nM, RXRa partner concentration 90 nM)
Procedure, shortened: as §1

[5] = system: LXRb homodimer (NR concentration 270 nM)
Procedure, shortened: as §1

[6] = system: PPARa:RXRa (NR concentration 270 nM, RXRa partner concentration 90 nM)
Procedure, shortened: as §1

[7] = system: PPARg:RXRa (NR concentration 180 nM, RXRa partner concentration 90 nM)
Procedure, shortened: as §1

[8] = system: PPARg:RXRa 270nM:90nM, anti-RXR (NR concentration 270 nM, RXRa partner concentration 90 nM)
Procedure, shortened: as §1

[9] = system: PPARg:RXRa 30nM:10nM, anti-RXR (NR concentration 30 nM, RXRa partner concentration 10 nM)
Procedure, shortened: as §1

[10] = system: PPARg:RXRa 90nM:30nM, anti-RXR (NR concentration 90 nM, RXRa partner concentration 30 nM)
Procedure, shortened: as §1

[11] = system: PPARg:RXRa DBDmut IVT, anti-RXR (DBD mutation: RXRa K156A/R161A, NR concentration 270 nM, RXRa partner concentration 90 nM)
Procedure, shortened: as §1

[12] = system: PPARg:RXRa IVT, anti-PPARg (NR concentration 270 nM, RXRa partner concentration 90 nM)
Procedure, shortened: as §1

[13] = system: PPARg DBDmut:RXRa IVT, anti-PPARg (DBD mutation: PPARg1 K132A/R137A, NR concentration 270 nM, RXRa partner concentration 90 nM)
Procedure, shortened: as §1

[14] = system: PPARg DBDmut IVT, anti-PPARg (DBD mutation: PPARg1 K132A/R137A, NR concentration 270 nM)
Procedure, shortened: as §1

[15] = system: PPARg homodimer (NR concentration 180 nM)
Procedure, shortened: as §1

[16] = system: PXR:RXRa (NR concentration 270 nM, RXRa partner concentration 90 nM)
Procedure, shortened: as §1

[17] = system: PXR homodimer (NR concentration 270 nM)
Procedure, shortened: as §1

[18] = system: RARa:RXR (NR concentration 270 nM, RXRa partner concentration 90 nM)
Procedure, shortened: as §1

[19] = system: RARa homodimer (NR concentration 270 nM)
Procedure, shortened: as §1

[20] = system: RARb:RXRa (NR concentration 270 nM, RXRa partner concentration 90 nM)
Procedure, shortened: as §1

Row | Sequence | PBM binding z-score [1] | PBM binding z-score [2] | PBM binding z-score [3] | PBM binding z-score [4] | PBM binding z-score [5] | PBM binding z-score [6] | PBM binding z-score [7] | PBM binding z-score [8] | PBM binding z-score [9] | PBM binding z-score [10] | PBM binding z-score [11] | PBM binding z-score [12] | PBM binding z-score [13] | PBM binding z-score [14] | PBM binding z-score [15] | PBM binding z-score [16] | PBM binding z-score [17] | PBM binding z-score [18] | PBM binding z-score [19] | PBM binding z-score [20]
1 | CGAACGCGGGCATGAGTTGATAGCAAATGCCGAT | -0.653 | -0.715 | -0.461 | -0.883 | -1.24 | -0.441 | 0.36 | -0.484 | -0.861 | -0.633 | -0.0191 | -0.364 | -0.145 | -0.957 | -0.435 | -0.69 | -0.265 | -0.878 | -0.807 | -0.0245
2 | AGTCAAAGTTCAGGACGAGGTAACCTAAAGCACG | 4.17 | 3.71 | 1.24 | 1.96 | 0.245 | 3.49 | 4.24 | 4.79 | 2.04 | 3.75 | -0.128 | 2.2 | 0.0369 | 0.548 | 2.47 | 2.74 | 1.53 | 2.96 | 0.958 | 4.23
3 | CATACAGGGTCAGCGAGGCCAGAGTAGGGACGGC | 5.13 | 3.36 | -0.392 | 2.27 | -0.0459 | 5 | 4.21 | 3.65 | 0.828 | 2.12 | 0.932 | 2.99 | 0.657 | 0.403 | 1.75 | 3.02 | 0.862 | 3.03 | 0.389 | 4.24
4 | ATCTCTAGGTAAAAAGTTCAGTGAAAGAGAGGAC | 1.28 | 1.39 | 1.03 | 0.921 | 0.888 | 1.98 | 2.7 | 3.72 | 2.6 | 3.68 | 1.79 | 2.04 | 1.14 | 0.995 | 1.73 | 1.56 | 1.46 | 1.33 | 1.65 | 2.38
5 | ATCTCTAGGTAACCAAGTTCAGAGAATGCCGAAC | 0.204 | 0.722 | 0.915 | 0.628 | 0.739 | 1.2 | 0.721 | 0.986 | -0.0566 | 0.52 | 3.4 | 2.88 | 1.18 | 0.83 | 0.879 | 2.15 | 1.71 | 0.548 | 0.605 | 1.22
6 | GCATATAGGTATTACAAGGTGAAAGTCCGATTGT | 0.758 | 0.25 | 0.246 | 0.0719 | -0.375 | 1.38 | 0.78 | 0.981 | 0.434 | 0.722 | 1.46 | 1.46 | 0.48 | 1.21 | 0.307 | 0.0796 | 0.205 | 1.69 | 0.465 | 0.417
7 | CCTAGCAGGCCAATCTGTGTCACTCAAGGCTTGA | -0.0282 | -0.198 | -0.502 | -0.335 | -0.193 | 0.394 | -0.0496 | -0.118 | -0.619 | -0.304 | 2.87 | 2.13 | -1.03 | -1.32 | -0.244 | -0.438 | -0.358 | -0.217 | -0.52 | 0.211
